Molecules are shown by their SMILES. Results filed as inconclusive are left out. A number with no mark means an inactive call. Activity calls are given as the source filed them. The call rests on the fitted dose curve; in most records, active means well fitted curve in the direction sought with a large enough effect; inconclusive means small, poorly fitted or top-dose-only effect, or another doubt; inactive means no such curve, though single readings can be large; an effect the other way counts as inactive or inconclusive.

In PubChem BioAssay (NCATS) one finds Potency and activity, negative = inhibition data, which are given here for 6 molecules.

Test [1] deals with ATP-dependent 6-phosphofructokinase (Trypanosoma brucei brucei) (UniProt O15648). The test is described as follows: qHTS Assay to Find Inhibitors of T. brucei phosphofructokinase: hit validation (AID 492961).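 Further: luminescence reports ADP formed as PFK phosphorylates fructose-6-phosphate with ATP; on the % scale 0 is the no-effect control and ±100 the full control effect.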 The gist of the method:
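Compounds titrated; %activity normalized to 0x and 1x enzyme controls, curve-fitted. Readout: ADP-Glo luminescence after 45 min room-temperature reaction of 1.25 nM PFK, 0.1 mM ATP, 0.5 mM F6P, pH 8.0.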

Test [2] is described as follows: qHTS profiling for inhibitors of Plasmodium falciparum proliferation (AID 504749). Further: potency means the concentration at half of the fitted maximal effect.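 On activity, negative = inhibition: 0% = DMSO vehicle and full inhibition = artemisinin control.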 On all read-outs here: nearly all actives have a fitted effect of over 60% in size. The following applies: P. falciparum in erythrocytes, SYBR Green DNA, 72 h; for activity, negative = inhibition: at 28.7 µM (top of the series). The gist of the method:
(§1)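 Each compound contacts P. falciparum-infected red blood cells for 72 h at 37 C; lysis buffer (Tris, EDTA, saponin, Triton X, SYBR Green I) is added and fluorescence measured next morning; values normalized to controls.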
On the technique in general: qHTS replaces the single test concentration by a dilution series.

The test system of a further test is 3D7. The test is described as above. The following applies: P. falciparum in erythrocytes, SYBR Green DNA, 72 h; series mostly up to 28.7 µM. The gist of the method: as §1
For the next test, the system named is ATS189. Described as above. The following applies: P. falciparum in erythrocytes, SYBR Green DNA, 72 h; series mostly up to 28.7 µM. The gist of the method: as §1
Another test relates to CP185. The description is as above. The following applies: P. falciparum in erythrocytes, SYBR Green DNA, 72 h; series mostly up to 28.7 µM. The gist of the method: as §1
Another test has as its system CP191. Described as above. The following applies: P. falciparum in erythrocytes, SYBR Green DNA, 72 h; series mostly up to 28.7 µM. Summed up:
as §1

The subject of a further test is CP192. The description is as above. The following applies: P. falciparum in erythrocytes, SYBR Green DNA, 72 h; series mostly up to 28.7 µM. Summed up:
as §1

The next test concerns CP194. The description is as above. The following applies: P. falciparum in erythrocytes, SYBR Green DNA, 72 h; series mostly up to 28.7 µM. The gist of the method:
as §1

The subject of the next test is CP211. The description is as above. The following applies: P. falciparum in erythrocytes, SYBR Green DNA, 72 h; series mostly up to 28.7 µM. Summed up: as §1
In the next test the test system is CP217. Described as above. The following applies: P. falciparum in erythrocytes, SYBR Green DNA, 72 h; series mostly up to 28.7 µM. Summed up: as §1
For another test, the system named is CP238. Described as above. The following applies: P. falciparum in erythrocytes, SYBR Green DNA, 72 h; series mostly up to 28.7 µM. The gist of the method:
as §1

Another test concerns CP252. Described as above. The following applies: P. falciparum in erythrocytes, SYBR Green DNA, 72 h; series mostly up to 28.7 µM. Summed up: as §1
The next test concerns CP262. The description is as above. The following applies: P. falciparum in erythrocytes, SYBR Green DNA, 72 h; series mostly up to 28.7 µM. Summed up: as §1
In a further test the test system is CP265. The description is as above. The following applies: P. falciparum in erythrocytes, SYBR Green DNA, 72 h; series mostly up to 28.7 µM. Summed up:
as §1

For another test, the system named is CP269. Described as above. The following applies: P. falciparum in erythrocytes, SYBR Green DNA, 72 h; series mostly up to 28.7 µM. The gist of the method:
as §1

A further test deals with CP286. Described as above. The following applies: P. falciparum in erythrocytes, SYBR Green DNA, 72 h; series mostly up to 28.7 µM. Summed up:
as §1

For another test, the system named is CP329. Described as above. The following applies: P. falciparum in erythrocytes, SYBR Green DNA, 72 h; series mostly up to 28.7 µM. The gist of the method:
as §1

A further test has as its system Dd2. The test is described as above. The following applies: P. falciparum in erythrocytes, SYBR Green DNA, 72 h; series mostly up to 28.7 µM. Summed up:
as §1

A further test concerns ECU. The description is as above. The following applies: P. falciparum in erythrocytes, SYBR Green DNA, 72 h; series mostly up to 28.7 µM. Summed up:
as §1

The subject of another test is FAB9. The description is as above. The following applies: P. falciparum in erythrocytes, SYBR Green DNA, 72 h; series mostly up to 28.7 µM. The gist of the method: as §1

ATP-dependent 6-phosphofructokinase (Trypanosoma brucei brucei), sequence (O15648 whole entry, looked up): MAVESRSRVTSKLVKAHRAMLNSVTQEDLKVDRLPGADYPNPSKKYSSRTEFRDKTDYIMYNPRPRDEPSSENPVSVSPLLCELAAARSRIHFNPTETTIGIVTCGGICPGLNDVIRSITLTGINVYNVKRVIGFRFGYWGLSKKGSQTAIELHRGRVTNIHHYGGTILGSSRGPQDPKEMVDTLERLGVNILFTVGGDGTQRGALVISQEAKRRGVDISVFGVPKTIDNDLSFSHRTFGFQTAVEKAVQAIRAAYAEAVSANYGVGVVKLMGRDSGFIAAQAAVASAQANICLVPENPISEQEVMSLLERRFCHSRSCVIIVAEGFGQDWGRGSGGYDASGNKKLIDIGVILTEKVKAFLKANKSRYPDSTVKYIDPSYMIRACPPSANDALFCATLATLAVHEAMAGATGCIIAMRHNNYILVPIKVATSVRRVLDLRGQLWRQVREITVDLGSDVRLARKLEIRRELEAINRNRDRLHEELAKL

For `CC(=O)O[C@]1(C(C)=O)CCC2C3CCC4=CC(=O)CCC4(C)C3(F)C(O)CC21C` (some centres undefined), the Potency entry (in test [1]; in the test with 3D7; with ATS189; in the test with CP185; in the test on CP191; with CP192) was “inactive” each time. Moreover, the Potency entry with CP194, with CP211, with CP217, with CP238, with CP252 and in the test on CP262 was “inactive” throughout. The Potency entry in the test with CP265, in the test on CP269, with CP286, in the test on CP329, with Dd2 and with ECU was “inactive” throughout. Further, the Potency result with FAB9 was “inactive”. The activity, negative = inhibition in [2] (parasite line A) was 7.47%; in test [2] (parasite line B) it was -19%.
As for `C=C(CC[C@@H](C)[C@H]1CCC2[C@]1(C)CC[C@]13C[C@@]14CCC(OC(=O)/C=C/c1ccc(O)c(OC)c1)C(C)(C)[C@@H]4CC[C@@]23C)C(C)C` (some centres undefined), the Potency result (in [1]; in the test on 3D7; in the test on ATS189; in the test with CP185; in the test on CP191; in the test on CP192) was “inactive” throughout. Also, the Potency entry with CP194, in the test with CP211, with CP217, in the test on CP238, in the test with CP252 and in the test with CP262 was “inactive” throughout. In addition, the Potency entry in the test with CP265, in the test on CP269, in the test with CP286, in the test on CP329, in the test with Dd2 and in the test with ECU was “inactive” throughout. Also, the Potency result in the test on FAB9 was “inactive”. Further, the activity, negative = inhibition was 3.06% in [2] (parasite line A) and 1.72% in test [2] (parasite line B).
Consider `C[N+]12CCCC[C@@H]1CCC(=C(c1cccs1)c1cccs1)C2` (some centres undefined), for which the Potency result (in test [1]; in the test with CP262) was “inactive” throughout. The Potency in test [2] (parasite line A) is 10 µM (active); in [2] (parasite line B) it was 12.6 µM (active); in the test with 3D7, 12.6 µM (active); with CP185, 8.91 µM (active); with CP191, 8.91 µM (active); in the test with CP192, 10.7 µM (active). The Potency in the test with CP211 is 13.5 µM (active); in the test with CP217, 7.94 µM (active); in the test on CP269 it was 13.5 µM (active); in the test with CP286, 6.31 µM (active); in the test on ECU, 1 µM (active); with FAB9 it was 11.2 µM (active).
In the case of `Cc1c(C)c2c(c(C)c1O)CCC(C)(CCCC(C)CCCC(C)CCCC(C)C)O2` (centres undefined), the Potency entry (in test [1]; with 3D7; with ATS189; in the test with CP185; in the test with CP191; in the test on CP192) was “inactive” each time. The Potency entry in the test on CP194, with CP211, with CP217, with CP238, in the test with CP252 and in the test with CP262 was “inactive” in each case. Besides, the Potency entry with CP265, in the test on CP269, in the test with CP286, with CP329, with ECU and with FAB9 was “inactive” throughout. Besides, the results for the activity, negative = inhibition in [2] (parasite line A) and in test [2] (parasite line B) were 15.7% and 8.58%, respectively.
For the molecule `Nc1nc2[nH]cc(CCc3ccc(C(=O)NC(CCC(=O)O)C(=O)O)cc3)c2c(=O)[nH]1` (centres undefined), the Potency entry in test [1] was “inactive”. For the same molecule, the Potency in test [2] (parasite line A) is 0.126 µM (active); in test [2] (parasite line B), 0.199 µM (active); in the test on 3D7, 8.91 µM (active); in the test on ATS189, 0.224 µM (active); in the test with CP191, 0.158 µM (active); in the test with CP192 it was 9.53 µM (active). The Potency in the test with CP194 was 3.79 µM (active); in the test on CP211 it was 3.79 µM (active); in the test on CP217, 0.0562 µM (active); in the test on CP238, 11.2 µM (active); with CP252, 0.158 µM (active); in the test with CP262 it was 0.426 µM (active). Moreover, the Potency is 1.2 µM (active) with CP329, 5.01 µM (active) in the test on Dd2, 0.199 µM (active) with ECU and 0.316 µM (active) in the test with FAB9.
For the molecule `C#C[C@]1(O)CC[C@H]2[C@H]3[C@H](CC[C@@]21C)C1=C(CC(=O)CC1)C[C@@H]3C`, the Potency result (in test [1]; with 3D7; with ATS189; in the test with CP185; in the test with CP191; in the test on CP192) was “inactive” throughout. The Potency result in the test on CP194, in the test on CP211, in the test with CP217, in the test with CP238, in the test on CP252 and in the test on CP262 was “inactive” each time. In addition, the Potency result in the test on CP265, with CP269, with CP286, with CP329, in the test on Dd2 and in the test on ECU was “inactive” each time. In addition, the Potency entry with FAB9 was “inactive”. In addition, the results for the activity, negative = inhibition in [2] (parasite line A) and in test [2] (parasite line B) were -14.8% and -21.9%, respectively.
